Results as given in the supplement of paper PMC7866885, “A novel bicyclic 2,4-diaminopyrimidine inhibitor of Streptococcus suis dihydrofolate reductase” (PeerJ, 2021).
± gives the standard deviation.

System: Streptococcus suis P1/7
Test: percent growth relative to DMSO control; higher = less growth inhibition
Conditions: 10 µM; incubation time 18 h
Experimental: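 CLSI broth microdilution: 5x10^4 CFU of Streptococcus suis (strain P1/7 or HE06) incubated with 10 µM Pathogen Box compound in cation-adjusted Mueller Hinton broth, 37 °C, 5% CO2, 18 h. Growth read as OD600 and expressed as percent of the DMSO-treated control (100%); mean ± SD of three independent experiments.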

Structure (SMILES) | percent growth [%]
CC(C)(C)C(O)C(Oc1ccc(-c2ccccc2)cc1)n1cncn1 (centres undefined) | 86.6 ± 29
Cc1cc(C2=NOC(c3cc(Cl)c(F)c(Cl)c3)(C(F)(F)F)C2)ccc1C(=O)NCc1ccc2c(c1)C(C)(C)OB2O (centres undefined) | 61.5 ± 40
CO/C=C(/C(=O)OC)c1ccccc1Oc1cc(Oc2ccccc2C#N)ncn1 | 80.8 ± 20
O=C1O[C@@H](COc2ccon2)CN1c1cc(F)c(C2=CCN(Cc3ccccc3)CC2)c(F)c1 | -0.108 ± 0.19
CO[C@@H]1CN(c2ccc(C#CC3(O)CN4CCC3CC4)c(Cc3ccccc3)n2)C[C@H]1O (some centres undefined) | 124 ± 50
CC1COC(Cn2cncn2)(c2ccc(Oc3ccc(Cl)cc3)cc2Cl)O1 (centres undefined) | 82.9 ± 29
Cc1nn(Cc2ccccc2)c(Cl)c1C(=O)NC1CCCCCC1 | 93.1 ± 26
Nc1c2c(nc3sc4c(c13)CCCC4)CCCC2 | 97.3 ± 30
CCc1nn(C)c(C(=O)NCc2ccc(Oc3ccc(C)cc3)cc2)c1Cl | 91.4 ± 28
CO/N=C(\C(=O)OC)c1ccccc1CO/N=C(\C)c1cccc(C(F)(F)F)c1 | 82 ± 16
CC1(C)OB(O)c2ccc(C3=NOC(c4cc(Cl)c(F)c(Cl)c4)(C(F)(F)F)C3)cc21 (centres undefined) | 0.819 ± 0.82
Cc1nn(C)c(C)c1NS(=O)(=O)c1c(Cl)cc(-c2ccnc(N3CCNCC3)c2)cc1Cl | 76.6 ± 7.2
Cc1cccc(C(=O)Nc2ccnc(N(C)C3CCN(CC(C)C)CC3)c2)c1 | 67.9 ± 22
O=C1O[C@@H](CO)CN1c1cc(F)c(C2=CCN(Cc3ccccc3)CC2)c(F)c1 | 13.5 ± 23
